# Experimental data from ChEMBL document CHEMBL2218924, “A broad activity screen in support of a chemogenomic map for kinase signalling research and drug discovery” (Biochem J, 2013).
# Tests used:
# [1] = biological target: T1, Ephrin type-A receptor 3 (Homo sapiens) (UniProt P29320); conditions: at 10 µM
# T1 sequence (whole entry): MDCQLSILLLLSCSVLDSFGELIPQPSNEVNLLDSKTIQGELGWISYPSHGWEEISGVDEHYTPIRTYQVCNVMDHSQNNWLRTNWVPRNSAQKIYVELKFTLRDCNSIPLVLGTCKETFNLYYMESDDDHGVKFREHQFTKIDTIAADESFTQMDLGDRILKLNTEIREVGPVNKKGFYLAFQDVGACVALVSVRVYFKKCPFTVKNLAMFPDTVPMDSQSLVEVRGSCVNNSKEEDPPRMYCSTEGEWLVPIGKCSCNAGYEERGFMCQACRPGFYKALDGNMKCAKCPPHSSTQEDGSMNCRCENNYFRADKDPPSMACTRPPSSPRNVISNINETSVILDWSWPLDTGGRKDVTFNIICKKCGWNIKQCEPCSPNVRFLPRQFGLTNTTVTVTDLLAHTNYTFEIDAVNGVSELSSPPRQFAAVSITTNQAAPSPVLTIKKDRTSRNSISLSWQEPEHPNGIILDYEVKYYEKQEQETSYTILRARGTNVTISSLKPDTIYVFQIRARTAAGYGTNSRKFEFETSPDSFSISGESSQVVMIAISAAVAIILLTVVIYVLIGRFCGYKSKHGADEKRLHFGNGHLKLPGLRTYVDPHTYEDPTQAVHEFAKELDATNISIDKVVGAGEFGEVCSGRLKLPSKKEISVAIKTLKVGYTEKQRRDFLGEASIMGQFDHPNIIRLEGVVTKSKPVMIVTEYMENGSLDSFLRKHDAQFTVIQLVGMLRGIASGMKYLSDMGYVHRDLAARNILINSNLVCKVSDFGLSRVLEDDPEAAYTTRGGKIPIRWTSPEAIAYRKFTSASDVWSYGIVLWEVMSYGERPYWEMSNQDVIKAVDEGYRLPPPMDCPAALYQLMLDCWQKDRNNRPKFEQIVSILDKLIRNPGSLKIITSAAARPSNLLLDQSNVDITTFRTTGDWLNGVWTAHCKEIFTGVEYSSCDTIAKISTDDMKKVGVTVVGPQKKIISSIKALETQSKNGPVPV
# [2] = biological target: T2, Ephrin type-A receptor 8 (Homo sapiens) (UniProt P29322); conditions: at 1 µM
# T2 sequence (whole entry): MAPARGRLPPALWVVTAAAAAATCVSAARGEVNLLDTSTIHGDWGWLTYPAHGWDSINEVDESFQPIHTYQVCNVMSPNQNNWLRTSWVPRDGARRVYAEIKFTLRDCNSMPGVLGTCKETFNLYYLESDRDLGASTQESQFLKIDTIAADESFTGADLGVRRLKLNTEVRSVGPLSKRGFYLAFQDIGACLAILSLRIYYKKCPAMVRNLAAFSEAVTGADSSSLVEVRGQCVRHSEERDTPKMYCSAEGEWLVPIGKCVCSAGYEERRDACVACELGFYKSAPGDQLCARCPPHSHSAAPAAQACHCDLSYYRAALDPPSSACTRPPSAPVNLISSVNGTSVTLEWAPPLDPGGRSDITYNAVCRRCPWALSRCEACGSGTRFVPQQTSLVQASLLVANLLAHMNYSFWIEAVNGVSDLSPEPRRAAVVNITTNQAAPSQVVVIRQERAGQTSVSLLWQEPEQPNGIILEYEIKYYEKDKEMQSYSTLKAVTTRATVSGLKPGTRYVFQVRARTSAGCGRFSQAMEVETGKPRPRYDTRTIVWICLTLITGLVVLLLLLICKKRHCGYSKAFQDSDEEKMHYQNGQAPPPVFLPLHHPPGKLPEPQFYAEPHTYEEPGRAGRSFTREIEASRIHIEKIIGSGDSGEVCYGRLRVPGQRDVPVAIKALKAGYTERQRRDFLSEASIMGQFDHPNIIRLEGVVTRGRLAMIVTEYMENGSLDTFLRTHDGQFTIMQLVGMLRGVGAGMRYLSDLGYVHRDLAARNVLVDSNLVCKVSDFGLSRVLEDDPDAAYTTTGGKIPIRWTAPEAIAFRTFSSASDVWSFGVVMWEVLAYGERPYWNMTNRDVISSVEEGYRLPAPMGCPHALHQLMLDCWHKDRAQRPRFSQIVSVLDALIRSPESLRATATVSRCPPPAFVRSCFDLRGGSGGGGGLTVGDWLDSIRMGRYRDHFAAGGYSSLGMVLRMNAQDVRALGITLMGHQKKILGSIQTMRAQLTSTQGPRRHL
# [3] = biological target: T2, Ephrin type-A receptor 8 (Homo sapiens); conditions: at 10 µM
# [4] = biological target: T3, Ephrin type-B receptor 1 (Homo sapiens) (UniProt P54762); conditions: at 1 µM
# T3 sequence (whole entry): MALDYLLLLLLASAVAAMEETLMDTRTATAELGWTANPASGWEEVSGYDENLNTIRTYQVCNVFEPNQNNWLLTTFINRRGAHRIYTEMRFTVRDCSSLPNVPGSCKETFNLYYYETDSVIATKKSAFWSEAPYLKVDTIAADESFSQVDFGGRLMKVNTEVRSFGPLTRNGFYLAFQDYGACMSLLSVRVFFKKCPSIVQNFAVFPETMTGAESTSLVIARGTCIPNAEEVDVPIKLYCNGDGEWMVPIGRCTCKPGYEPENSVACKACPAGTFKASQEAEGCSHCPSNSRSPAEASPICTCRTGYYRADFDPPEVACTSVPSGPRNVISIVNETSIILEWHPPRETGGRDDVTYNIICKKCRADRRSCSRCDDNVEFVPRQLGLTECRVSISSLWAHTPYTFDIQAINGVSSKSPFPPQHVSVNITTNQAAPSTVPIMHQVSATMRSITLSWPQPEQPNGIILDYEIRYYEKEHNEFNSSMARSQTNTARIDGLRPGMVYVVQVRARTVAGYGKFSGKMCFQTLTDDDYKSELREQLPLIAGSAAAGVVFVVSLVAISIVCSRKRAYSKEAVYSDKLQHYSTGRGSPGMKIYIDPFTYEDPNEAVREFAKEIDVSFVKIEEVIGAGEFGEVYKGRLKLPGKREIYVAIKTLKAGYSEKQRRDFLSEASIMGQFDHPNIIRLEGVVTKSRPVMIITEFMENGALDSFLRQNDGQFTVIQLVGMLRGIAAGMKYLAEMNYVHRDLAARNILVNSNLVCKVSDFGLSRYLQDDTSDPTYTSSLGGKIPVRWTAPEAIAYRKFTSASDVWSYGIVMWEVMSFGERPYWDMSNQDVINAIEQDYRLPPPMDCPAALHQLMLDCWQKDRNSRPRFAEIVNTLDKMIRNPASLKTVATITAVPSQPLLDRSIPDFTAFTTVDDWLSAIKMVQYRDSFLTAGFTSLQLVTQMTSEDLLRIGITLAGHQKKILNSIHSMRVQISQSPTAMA
# [5] = biological target: T3, Ephrin type-B receptor 1 (Homo sapiens); conditions: at 10 µM
# [6] = biological target: T4, Ephrin type-B receptor 2 (Homo sapiens) (UniProt P29323); conditions: at 1 µM
# T4 sequence (whole entry): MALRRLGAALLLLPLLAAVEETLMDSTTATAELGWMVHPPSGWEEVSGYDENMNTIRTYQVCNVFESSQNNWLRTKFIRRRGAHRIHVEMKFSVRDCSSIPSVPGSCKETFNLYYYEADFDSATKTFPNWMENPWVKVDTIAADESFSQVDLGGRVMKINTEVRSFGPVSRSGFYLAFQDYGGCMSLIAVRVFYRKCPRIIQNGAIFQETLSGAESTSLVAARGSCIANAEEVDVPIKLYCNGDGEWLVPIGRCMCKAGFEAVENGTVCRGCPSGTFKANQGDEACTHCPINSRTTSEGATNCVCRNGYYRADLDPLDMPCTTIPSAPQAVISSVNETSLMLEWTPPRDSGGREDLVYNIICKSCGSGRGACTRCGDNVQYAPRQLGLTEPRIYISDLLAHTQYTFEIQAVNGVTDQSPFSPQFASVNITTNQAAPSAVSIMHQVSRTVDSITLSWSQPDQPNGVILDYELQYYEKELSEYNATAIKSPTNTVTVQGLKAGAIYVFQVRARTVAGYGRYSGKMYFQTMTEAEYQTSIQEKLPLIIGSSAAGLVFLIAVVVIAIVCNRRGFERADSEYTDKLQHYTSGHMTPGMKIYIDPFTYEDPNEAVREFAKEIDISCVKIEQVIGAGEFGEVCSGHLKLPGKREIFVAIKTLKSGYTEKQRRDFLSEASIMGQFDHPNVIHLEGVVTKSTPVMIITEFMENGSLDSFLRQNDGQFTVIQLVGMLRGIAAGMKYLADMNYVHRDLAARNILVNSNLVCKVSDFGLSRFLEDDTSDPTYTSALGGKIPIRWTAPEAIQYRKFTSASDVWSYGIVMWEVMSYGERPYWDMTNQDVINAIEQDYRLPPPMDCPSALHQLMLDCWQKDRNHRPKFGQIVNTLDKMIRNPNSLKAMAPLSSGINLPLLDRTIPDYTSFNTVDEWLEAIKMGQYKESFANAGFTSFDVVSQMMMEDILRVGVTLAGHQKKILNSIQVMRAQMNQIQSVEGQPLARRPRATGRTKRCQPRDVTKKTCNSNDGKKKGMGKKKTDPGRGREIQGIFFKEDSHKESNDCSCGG
# [7] = biological target: T4, Ephrin type-B receptor 2 (Homo sapiens); conditions: at 10 µM
# [8] = biological target: T5, Ephrin type-B receptor 3 (Homo sapiens) (UniProt P54753); conditions: at 1 µM
# T5 sequence (whole entry): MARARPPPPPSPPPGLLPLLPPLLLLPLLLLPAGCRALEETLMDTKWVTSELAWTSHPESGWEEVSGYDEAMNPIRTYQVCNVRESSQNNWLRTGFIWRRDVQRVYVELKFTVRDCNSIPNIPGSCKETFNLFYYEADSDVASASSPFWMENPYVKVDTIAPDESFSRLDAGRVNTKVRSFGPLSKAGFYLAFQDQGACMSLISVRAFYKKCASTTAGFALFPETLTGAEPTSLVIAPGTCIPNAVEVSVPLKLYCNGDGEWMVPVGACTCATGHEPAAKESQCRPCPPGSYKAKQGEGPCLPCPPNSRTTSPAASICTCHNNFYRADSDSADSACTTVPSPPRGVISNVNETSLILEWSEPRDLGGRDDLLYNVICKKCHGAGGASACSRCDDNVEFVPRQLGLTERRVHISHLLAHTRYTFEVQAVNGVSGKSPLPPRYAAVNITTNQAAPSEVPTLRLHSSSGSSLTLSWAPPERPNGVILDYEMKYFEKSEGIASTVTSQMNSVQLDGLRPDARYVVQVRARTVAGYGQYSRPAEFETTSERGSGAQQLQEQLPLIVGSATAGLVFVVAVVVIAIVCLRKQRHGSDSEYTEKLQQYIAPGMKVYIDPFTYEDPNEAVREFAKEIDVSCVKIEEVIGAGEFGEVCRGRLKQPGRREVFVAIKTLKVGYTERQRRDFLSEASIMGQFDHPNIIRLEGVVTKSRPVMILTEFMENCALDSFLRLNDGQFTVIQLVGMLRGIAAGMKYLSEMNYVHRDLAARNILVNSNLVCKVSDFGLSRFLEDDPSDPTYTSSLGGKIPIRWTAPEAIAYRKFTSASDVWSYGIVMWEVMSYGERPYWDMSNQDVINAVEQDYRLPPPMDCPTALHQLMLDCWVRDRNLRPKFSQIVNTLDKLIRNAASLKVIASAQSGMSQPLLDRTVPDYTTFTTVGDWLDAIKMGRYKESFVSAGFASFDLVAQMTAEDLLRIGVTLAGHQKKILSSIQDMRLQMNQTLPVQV
# [9] = biological target: T6, Ephrin type-B receptor 4 (Homo sapiens) (UniProt P54760); conditions: at 10 µM
# T6 sequence (whole entry): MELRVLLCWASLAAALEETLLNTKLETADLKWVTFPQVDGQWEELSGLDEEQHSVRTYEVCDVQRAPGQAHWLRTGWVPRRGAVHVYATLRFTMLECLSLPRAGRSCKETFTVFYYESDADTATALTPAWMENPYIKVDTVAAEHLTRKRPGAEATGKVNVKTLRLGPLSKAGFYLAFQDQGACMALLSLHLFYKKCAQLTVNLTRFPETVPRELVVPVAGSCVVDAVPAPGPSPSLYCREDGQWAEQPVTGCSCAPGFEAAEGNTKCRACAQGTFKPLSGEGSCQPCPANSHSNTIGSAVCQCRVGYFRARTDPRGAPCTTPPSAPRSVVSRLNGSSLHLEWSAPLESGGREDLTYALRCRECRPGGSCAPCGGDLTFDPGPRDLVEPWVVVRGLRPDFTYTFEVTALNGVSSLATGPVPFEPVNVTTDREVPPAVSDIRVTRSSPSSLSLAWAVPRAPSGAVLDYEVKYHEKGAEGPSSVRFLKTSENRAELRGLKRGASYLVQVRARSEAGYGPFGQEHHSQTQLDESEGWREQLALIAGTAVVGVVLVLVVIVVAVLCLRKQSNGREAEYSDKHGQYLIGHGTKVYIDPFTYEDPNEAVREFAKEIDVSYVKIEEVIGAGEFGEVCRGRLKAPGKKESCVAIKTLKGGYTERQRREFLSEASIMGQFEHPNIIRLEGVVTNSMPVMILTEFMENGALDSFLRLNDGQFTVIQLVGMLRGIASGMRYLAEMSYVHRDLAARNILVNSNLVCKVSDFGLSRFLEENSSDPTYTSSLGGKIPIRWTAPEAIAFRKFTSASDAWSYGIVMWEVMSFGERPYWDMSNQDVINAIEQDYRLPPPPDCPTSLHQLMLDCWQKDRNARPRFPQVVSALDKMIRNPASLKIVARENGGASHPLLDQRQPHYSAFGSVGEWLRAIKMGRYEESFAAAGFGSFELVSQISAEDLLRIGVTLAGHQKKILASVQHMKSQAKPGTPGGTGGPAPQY
# [10] = biological target: Focal adhesion kinase 1 (Homo sapiens) (UniProt Q05397); conditions: at 1 µM
# Focal adhesion kinase 1 (Homo sapiens), sequence (Q05397 2-1052 limits assumed): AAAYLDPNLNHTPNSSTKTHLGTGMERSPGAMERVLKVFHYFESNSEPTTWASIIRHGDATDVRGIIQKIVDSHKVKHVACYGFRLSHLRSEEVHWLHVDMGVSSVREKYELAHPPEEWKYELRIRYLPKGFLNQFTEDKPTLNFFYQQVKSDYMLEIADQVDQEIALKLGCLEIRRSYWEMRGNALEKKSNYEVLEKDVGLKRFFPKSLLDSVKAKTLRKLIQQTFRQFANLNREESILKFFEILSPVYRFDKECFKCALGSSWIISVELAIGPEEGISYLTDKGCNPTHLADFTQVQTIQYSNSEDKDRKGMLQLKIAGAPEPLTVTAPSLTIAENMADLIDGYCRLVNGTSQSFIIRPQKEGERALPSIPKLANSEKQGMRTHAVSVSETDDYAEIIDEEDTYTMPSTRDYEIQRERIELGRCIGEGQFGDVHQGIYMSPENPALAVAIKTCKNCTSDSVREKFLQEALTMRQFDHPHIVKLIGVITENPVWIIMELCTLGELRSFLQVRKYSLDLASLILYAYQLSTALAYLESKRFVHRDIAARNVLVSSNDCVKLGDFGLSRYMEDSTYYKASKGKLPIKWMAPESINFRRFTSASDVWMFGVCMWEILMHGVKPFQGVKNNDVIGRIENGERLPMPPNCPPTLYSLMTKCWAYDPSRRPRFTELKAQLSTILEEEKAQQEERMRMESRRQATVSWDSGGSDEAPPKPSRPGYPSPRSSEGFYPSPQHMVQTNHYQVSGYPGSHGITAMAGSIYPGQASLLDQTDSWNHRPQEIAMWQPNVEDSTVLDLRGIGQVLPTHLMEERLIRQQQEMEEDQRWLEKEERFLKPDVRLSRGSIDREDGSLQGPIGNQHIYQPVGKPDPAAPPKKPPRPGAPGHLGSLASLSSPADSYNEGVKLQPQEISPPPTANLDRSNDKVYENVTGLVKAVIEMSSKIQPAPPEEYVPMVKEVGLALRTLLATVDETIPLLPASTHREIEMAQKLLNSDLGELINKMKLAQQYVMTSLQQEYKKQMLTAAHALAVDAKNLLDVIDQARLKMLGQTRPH
# [11] = biological target: Ephrin type-A receptor 4 (Homo sapiens) (UniProt P54764); conditions: at 1 µM
# Ephrin type-A receptor 4 (Homo sapiens), sequence (P54764 whole entry): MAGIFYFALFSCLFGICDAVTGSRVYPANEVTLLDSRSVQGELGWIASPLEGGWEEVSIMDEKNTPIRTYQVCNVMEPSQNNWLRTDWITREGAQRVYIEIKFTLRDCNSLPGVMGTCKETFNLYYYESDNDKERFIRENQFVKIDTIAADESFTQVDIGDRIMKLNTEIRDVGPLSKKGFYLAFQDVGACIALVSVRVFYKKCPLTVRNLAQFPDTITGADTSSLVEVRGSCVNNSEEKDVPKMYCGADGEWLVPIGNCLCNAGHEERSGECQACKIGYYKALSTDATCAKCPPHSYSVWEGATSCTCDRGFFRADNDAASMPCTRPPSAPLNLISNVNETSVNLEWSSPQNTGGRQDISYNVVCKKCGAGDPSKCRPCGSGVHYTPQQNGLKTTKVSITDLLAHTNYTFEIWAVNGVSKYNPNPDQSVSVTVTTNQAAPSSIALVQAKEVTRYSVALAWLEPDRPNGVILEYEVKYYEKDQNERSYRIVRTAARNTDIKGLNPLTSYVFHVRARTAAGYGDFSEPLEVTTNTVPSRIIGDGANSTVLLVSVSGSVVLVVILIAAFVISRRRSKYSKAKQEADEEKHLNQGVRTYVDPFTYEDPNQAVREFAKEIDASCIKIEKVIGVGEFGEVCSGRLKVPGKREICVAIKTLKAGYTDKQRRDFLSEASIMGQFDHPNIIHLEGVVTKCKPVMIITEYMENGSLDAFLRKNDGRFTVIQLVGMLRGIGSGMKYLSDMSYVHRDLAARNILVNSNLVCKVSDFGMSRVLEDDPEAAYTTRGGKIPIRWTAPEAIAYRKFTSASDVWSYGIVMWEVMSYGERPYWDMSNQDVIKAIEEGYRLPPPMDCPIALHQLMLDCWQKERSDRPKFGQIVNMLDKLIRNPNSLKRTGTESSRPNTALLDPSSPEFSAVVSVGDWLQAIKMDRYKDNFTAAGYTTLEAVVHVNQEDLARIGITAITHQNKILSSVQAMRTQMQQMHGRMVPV
# [12] = biological target: Ephrin type-A receptor 7 (Homo sapiens) (UniProt Q15375); conditions: at 10 µM
# Ephrin type-A receptor 7 (Homo sapiens), sequence (Q15375 28-998 limits assumed): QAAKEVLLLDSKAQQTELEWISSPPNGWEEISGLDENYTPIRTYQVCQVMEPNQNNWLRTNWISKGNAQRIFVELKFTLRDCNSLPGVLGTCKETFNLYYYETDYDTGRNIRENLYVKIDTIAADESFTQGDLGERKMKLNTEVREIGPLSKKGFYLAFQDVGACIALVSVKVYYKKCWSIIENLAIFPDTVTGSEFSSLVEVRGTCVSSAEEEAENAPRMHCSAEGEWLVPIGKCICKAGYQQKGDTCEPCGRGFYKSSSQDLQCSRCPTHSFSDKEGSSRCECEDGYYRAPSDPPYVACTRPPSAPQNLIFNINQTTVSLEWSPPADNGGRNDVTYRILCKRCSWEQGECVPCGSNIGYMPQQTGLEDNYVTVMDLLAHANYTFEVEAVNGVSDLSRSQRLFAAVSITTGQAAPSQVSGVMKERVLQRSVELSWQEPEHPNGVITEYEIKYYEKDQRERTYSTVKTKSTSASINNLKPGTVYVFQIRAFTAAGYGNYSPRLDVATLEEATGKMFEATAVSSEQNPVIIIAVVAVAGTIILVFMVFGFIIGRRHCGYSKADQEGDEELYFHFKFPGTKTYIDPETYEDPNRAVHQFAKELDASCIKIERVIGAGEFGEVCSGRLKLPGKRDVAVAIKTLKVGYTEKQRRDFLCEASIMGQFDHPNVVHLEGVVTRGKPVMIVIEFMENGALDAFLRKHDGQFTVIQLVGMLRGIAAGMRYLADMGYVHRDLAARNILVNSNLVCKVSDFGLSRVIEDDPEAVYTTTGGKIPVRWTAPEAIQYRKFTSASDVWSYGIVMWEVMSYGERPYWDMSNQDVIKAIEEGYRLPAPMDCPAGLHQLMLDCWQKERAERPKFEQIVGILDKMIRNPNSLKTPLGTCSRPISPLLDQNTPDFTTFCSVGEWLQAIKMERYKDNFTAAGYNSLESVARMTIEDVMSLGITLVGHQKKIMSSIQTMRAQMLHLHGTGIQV
# [13] = biological target: T5, Ephrin type-B receptor 3 (Homo sapiens); conditions: at 10 µM
# [14] = biological target: T6, Ephrin type-B receptor 4 (Homo sapiens); conditions: at 1 µM
# [15] = biological target: Receptor tyrosine-protein kinase erbB-4 (Homo sapiens) (UniProt Q15303); conditions: at 1 µM
# Receptor tyrosine-protein kinase erbB-4 (Homo sapiens), sequence (Q15303 whole entry): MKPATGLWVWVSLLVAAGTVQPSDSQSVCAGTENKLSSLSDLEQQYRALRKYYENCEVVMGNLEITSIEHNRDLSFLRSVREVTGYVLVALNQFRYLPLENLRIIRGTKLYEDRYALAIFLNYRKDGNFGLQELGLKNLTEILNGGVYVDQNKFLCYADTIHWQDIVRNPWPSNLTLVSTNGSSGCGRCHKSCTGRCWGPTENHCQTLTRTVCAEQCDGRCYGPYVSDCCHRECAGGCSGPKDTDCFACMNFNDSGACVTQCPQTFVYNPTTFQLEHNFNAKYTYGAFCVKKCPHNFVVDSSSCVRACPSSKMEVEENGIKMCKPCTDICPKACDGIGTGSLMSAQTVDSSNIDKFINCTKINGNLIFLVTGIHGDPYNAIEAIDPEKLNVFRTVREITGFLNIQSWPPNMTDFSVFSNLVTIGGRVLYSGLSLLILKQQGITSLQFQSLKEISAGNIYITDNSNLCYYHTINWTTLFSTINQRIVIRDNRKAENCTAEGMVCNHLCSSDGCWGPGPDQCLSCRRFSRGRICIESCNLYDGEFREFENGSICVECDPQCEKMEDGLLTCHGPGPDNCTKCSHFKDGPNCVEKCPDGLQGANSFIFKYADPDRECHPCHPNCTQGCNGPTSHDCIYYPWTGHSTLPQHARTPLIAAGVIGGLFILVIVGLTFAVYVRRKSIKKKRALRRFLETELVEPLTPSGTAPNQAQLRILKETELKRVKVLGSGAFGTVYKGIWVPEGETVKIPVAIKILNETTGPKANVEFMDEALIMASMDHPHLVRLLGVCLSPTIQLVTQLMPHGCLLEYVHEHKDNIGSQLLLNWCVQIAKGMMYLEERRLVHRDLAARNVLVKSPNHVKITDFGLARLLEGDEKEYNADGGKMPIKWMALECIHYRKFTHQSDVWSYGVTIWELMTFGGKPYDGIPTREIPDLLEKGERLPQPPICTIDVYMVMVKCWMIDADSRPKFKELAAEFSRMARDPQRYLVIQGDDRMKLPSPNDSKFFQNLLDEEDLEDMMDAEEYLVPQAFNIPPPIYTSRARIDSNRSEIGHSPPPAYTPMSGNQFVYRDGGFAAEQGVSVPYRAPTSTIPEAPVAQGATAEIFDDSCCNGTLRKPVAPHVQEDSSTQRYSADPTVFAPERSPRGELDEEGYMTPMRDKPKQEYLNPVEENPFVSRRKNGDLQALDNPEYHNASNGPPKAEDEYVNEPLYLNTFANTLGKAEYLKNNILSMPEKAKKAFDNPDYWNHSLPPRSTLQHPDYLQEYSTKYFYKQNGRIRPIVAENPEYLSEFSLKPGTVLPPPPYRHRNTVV
# [16] = biological target: Receptor tyrosine-protein kinase erbB-4 (Homo sapiens) (UniProt Q15303); conditions: at 10 µM
SMILES,residual activity [1] [%],residual activity [2] [%],residual activity [3] [%],residual activity [4] [%],residual activity [5] [%],residual activity [6] [%],residual activity [7] [%],residual activity [8],residual activity [9] [%],residual activity [10] [%],residual activity [11] [%],residual activity [12] [%],residual activity [13] [%],residual activity [14] [%],residual activity [15] [%],residual activity [16] [%]
O=C(Nc1nc2ccccc2n1CCN1CCOCC1)c1cccc([N+](=O)[O-])c1,81,108,103,100,103,113,110,110% (inactive),109,131,–,–,–,–,–,–
N#C/C(=C1/Nc2ccccc2S1)c1ccnc(NCCc2cccnc2)n1,–,98,83,–,55,–,–,141% (inactive),73,100,123,77,74,72,88,61
